Source: the supplement of paper PMC3334620
Whole data set: some 33,000 sequences, median “E-score (-0.5 to 0.5)” near -0.053, cut for the highest 2% near 0.37. For the sample, the highest values were picked, then their nearest neighbours and some sequences at random.

The sequences below were run against Hap1 (UniProt P0CE41) (assay: PBM E-score (8-mer binding enrichment) (E-score (-0.5 to 0.5)); higher = stronger / more preferred TF binding). Conditions: protein concentration: 200 nM; construct: GST-DNA-binding domain.
Description: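 Universal 'all 10-mer' protein binding microarrays (Agilent AMADID 015681) probed with GST-tagged S. cerevisiae TFs (full-length or DBD) made by in vitro transcription/translation (PURExpress), about 100-200 nM. Bound TF was detected with fluorescent anti-GST. Each ungapped 8-mer (which stands for itself and its reverse complement) is scored by the PBM enrichment score (E-score), a modified Wilcoxon-Mann-Whitney statistic from -0.5 to +0.5, computed with the Universal PBM Analysis Suite. Scale: above 0.35 generally sequence-specific binding.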

Chain of UniProt P0CE41 (P0CE41 whole entry, the tested form may be a part): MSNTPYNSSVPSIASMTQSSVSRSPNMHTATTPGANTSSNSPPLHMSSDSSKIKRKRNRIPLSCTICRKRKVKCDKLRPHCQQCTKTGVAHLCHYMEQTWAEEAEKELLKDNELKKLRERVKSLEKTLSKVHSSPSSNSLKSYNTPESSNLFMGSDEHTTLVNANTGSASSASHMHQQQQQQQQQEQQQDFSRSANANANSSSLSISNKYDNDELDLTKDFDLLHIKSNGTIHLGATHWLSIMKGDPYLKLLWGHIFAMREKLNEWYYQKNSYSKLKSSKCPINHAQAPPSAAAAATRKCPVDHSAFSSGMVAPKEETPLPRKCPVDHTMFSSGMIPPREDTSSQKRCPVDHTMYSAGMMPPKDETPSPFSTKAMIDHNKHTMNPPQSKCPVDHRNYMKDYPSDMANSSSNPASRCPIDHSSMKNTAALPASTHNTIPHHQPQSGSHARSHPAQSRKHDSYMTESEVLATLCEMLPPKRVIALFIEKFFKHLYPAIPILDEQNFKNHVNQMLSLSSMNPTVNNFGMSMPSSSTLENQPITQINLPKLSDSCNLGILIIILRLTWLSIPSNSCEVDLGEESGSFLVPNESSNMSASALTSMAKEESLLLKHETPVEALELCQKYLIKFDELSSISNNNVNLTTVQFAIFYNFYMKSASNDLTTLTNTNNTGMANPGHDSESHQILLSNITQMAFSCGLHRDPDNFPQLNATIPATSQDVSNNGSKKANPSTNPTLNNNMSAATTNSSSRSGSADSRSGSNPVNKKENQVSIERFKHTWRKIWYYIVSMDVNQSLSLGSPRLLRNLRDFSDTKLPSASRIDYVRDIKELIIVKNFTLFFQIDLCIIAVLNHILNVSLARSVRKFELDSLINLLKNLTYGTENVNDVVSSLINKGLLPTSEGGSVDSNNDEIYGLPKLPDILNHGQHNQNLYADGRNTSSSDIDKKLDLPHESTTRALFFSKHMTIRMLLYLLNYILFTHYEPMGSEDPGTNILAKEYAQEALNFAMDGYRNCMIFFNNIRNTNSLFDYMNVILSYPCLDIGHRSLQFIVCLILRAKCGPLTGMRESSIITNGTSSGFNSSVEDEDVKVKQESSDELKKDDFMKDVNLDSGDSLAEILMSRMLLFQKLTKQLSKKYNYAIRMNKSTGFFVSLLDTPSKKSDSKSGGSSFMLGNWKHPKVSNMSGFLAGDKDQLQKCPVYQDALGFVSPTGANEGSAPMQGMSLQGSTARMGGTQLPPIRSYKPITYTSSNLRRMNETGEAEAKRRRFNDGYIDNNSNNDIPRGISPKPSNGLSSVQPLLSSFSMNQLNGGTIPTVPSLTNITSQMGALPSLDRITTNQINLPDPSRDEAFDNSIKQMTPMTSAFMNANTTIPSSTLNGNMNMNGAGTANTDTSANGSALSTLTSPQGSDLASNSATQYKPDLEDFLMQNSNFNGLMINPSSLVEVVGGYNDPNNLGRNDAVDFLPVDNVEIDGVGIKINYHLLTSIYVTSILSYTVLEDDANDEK

Sequence | PBM E-score
ATAACCGA | 0.386
AATTCCGA | 0.43
GATCCGCA | 0.253
ACCTCGGC | 0.377
ATTGACCC | -0.0115
AACTAACA | -0.0716
GACGGAAA | 0.314
ACGGTATA | 0.0727
AAGCCTCA | -0.136
ATTCCAAG | -0.177
TCCGAACA | 0.381
AATGTCCA | -0.104
GTTGCAAA | -0.0687
CGGTCCGA | 0.435
CCTCCGAG | 0.335
GCCGAGCA | 0.236
GGGCTACA | -0.0843
CCCGACAA | 0.311
AAAACGGG | 0.174
GGTCCAAA | 0.0135
CATCGGAA | 0.297
GGGCGGAA | 0.267
CCGACGGA | 0.386
ACGACCGA | 0.275
CAGCTCCG | 0.299

Sequence | PBM E-score
GGGACGGA | 0.227
ACGCCGTA | 0.0761
CAGCGGAG | 0.245
CACAGTCA | -0.284
ACTAGACA | -0.0952
TGGATGAA | -0.183
CTCTCCGA | 0.203
CAGGTGTA | -0.199
AGGATTTA | 0.227
AGCCCCTG | -0.269
ACCCGGCG | 0.283
CGCGTTGC | 0.159
ATTTGGTC | 0.141
CGCCGAAG | 0.359
CCATCGGC | 0.174
CGCTCGTA | 0.0559
CGGGCGAC | 0.304
CAACAGCG | -0.0733
GTACGGAA | 0.28
AATATATC | 0.26
AGGGCCGG | 0.326
CCGGAAAA | 0.432
GGGTCCCA | -0.0688
AAAGCCCG | 0.374
AGAATCAT | -0.259

Sequence | PBM E-score
AATGGGGC | -0.188
GTACTTCA | 0.032
CGGTCATA | 0.411
CGGCTACG | 0.111
AATTCGGA | 0.414
CCGGTATA | 0.425
GGGGTTAA | 0.386
CATCCGGC | 0.342
AAATTCCG | 0.376
ATTTCCAG | 0.129
AGAGTTAC | -0.312
AGACTTAA | -0.18
AATCACAT | 0.0324
ACTCGGCC | 0.361
ATGTCCGG | 0.468
CATCGGCG | 0.264
GAAGCATC | -0.0716
GGCGGTAC | 0.0136
CGGCAATA | 0.408
CACGTCGA | -0.183
GATCGGGA | 0.136
GCATAGAC | -0.19
AACCCTCA | -0.135
GGGACTAA | 0.0852
ACGCCCAA | -0.133

Sequence | PBM E-score
TCCTGCCA | -0.12
ACGGCTGG | 0.00715
ATCCGGAG | 0.424
ACGCACCG | 0.00605
ATTCTCCG | 0.394
GGGCTATA | -0.0464
CAGACCAG | 0.0149
AGAAAAAG | -0.0187
CCAGACCA | -0.187
GCGTCTAA | -0.0983
AGCTCGGA | 0.325
CCGAAATA | 0.351
ATCGGGCA | 0.238
TAGAGCAA | -0.296
ACCGGCGA | 0.39
CCGGTACG | 0.342
CCCTAGCC | -0.138
AGTCGTAA | 0.00615
CGCCGGTC | 0.295
ACCGGGGG | 0.379
GGTGATAC | 0.14
CGTGAGAC | 0.00208
TCTGCGAA | -0.214
GATCCGCC | 0.29
ATTCCGGG | 0.374

Sequence | PBM E-score
TACGCCTA | -0.258
ATTCGGCG | 0.278
CATCCCGA | 0.176
ACTTATCA | -0.148
ACAGTGGA | -0.0195
AGGTCCGC | 0.33
AAGCAGCT | -0.114
AGGGCTGG | -0.101
ACCAGGAT | 0.0532
CGGTGTTC | 0.235
CATCTATC | -0.00973
CTCCGCTA | 0.336
CGCGGAGA | 0.397
CGTGAAAC | -0.0905
CCGCGGAC | 0.383
ATCCGAGG | 0.39
AACCGGTA | 0.331
AGCCCCGA | 0.333
GCCCGGTA | 0.38
CACCGATC | 0.22
CCCGATAG | 0.414
AGTGGAAG | 0.0152
AGGCGGAG | 0.175
ACCGTAAA | 0.0865
CGCCATCC | -0.00934

Sequence | PBM E-score
CAAGTGTC | -0.197
CCGGCCTC | 0.182
GGGCCGGA | 0.355
ATCCGGGA | 0.239
ACGGGTAT | 0.0846
TAGCACCA | -0.14
CGGATACA | 0.385
AGTTTGGA | -0.274
ACCAAGCG | 0.0447
TGATTTAA | 0.0921
AAGCCGAG | 0.372
AGCCGGTC | 0.0184
CCGGTTCA | 0.267
GATGCGAA | -0.0227
CGTTCCAG | -0.157
CGATCGGA | 0.354
CGTTGCAC | 0.065
AGTGAAAA | 0.0463
CGACCGTA | 0.0335
GCATAGGA | -0.136
CAACTCCC | 0.0886
AGGCTCAT | -0.159
CCGATCGA | 0.325
CCGATAGA | 0.405
CGGCGGTC | 0.244

Sequence | PBM E-score
ACTGGTAG | -0.206
CTCCGGGC | 0.341
CCGGGGCA | 0.312
CAGATATC | 0.199
AGGACAGC | -0.0413
AAATTCTA | -0.166
CGGGTATA | 0.435
AGTCCCTC | -0.175
ACTCATCG | -0.0326
CCGGTCCC | 0.323
GGTCCGAA | 0.434
CATTCCGG | 0.322
CCCGGAGA | 0.428
AGGTCCAG | -0.0779
AGGACCTA | 0.095
CGAAAGTA | 0.0968
CGCGATAA | 0.115
ACATCTCT | -0.0976
ATCCGATA | 0.453
GCCTTAGA | -0.04
CAGGTATG | -0.00123
AACCAACG | -0.104
GGGAATAC | 0.181
AATTCGGG | 0.287
ATTTTTGA | -0.132

Sequence | PBM E-score
AACTCCGA | 0.474
AGCTTTTG | -0.167
ACGGAGAA | 0.27
AAAGCCGG | 0.439
TGGAGCAA | -0.195
ACTCCTAT | -0.141
AGTTACTA | -0.128
TCGGACCA | 0.381
CGATTTAC | 0.149
GGAGATAC | 0.438
AGCTGTGC | -0.224
ACGGACCG | 0.328
AACCGGCC | 0.344
AGCCCTAC | -0.129
AGCGGTCG | 0.123
CCGGGGCG | 0.322
GTTCCCTA | -0.0618
GCCGAAAC | 0.38
TATTCGGA | 0.37
ACCTGAAT | -0.104
CGGCGCCG | 0.406
CGGATATC | 0.39
AGATTACA | 0.0437
GCGGTCGA | 0.163
AAAGCCCT | -0.0264

Sequence | PBM E-score
TATATTGA | 0.0255
GCATCGGC | 0.225
AAATGCTC | 0.0505
AGGTACGG | 0.0524
ACCCGGAA | 0.346
GCCTGGAA | -0.233
CTATCCGA | 0.113
ACCGGTAT | 0.424
ACGAGAAA | -0.00338
AAAAGGAA | 0.0913
CCCGGTAA | 0.387
AACAAATC | -0.00416
CCTGGAGC | -0.197
ATTACCGA | 0.348
CTATTTTC | 0.0335
ATCGGACA | 0.394
TCCAAGGA | 0.0272
CGCCGAAC | 0.344
GAGTGTGA | -0.176
CGGACTTA | 0.488
GTCCGCTA | 0.37
CGGTGAGA | 0.12
AAGTTTAT | 0.145
CTGCAGAC | -0.128
CTCTGTCA | -0.296

Sequence | PBM E-score
ACTTCGGA | 0.403
AACGCCGC | 0.355
AGCTTGCC | -0.108
AAGTGCGA | 0.00701
CCCGGGTC | 0.386
GTCGGAGA | 0.355
ATCGGACC | 0.4
ATACGGAA | 0.33
ATTTCGGG | 0.29
CGGACGTC | 0.258
GTCCGAAA | 0.421
ATCCCAAC | -0.239
CCTCGGCG | 0.37
ATAGCCGA | 0.372
CGAACCAG | -0.00442
ATCCGAAT | 0.403
CAGGCTAG | -0.279
TCTCCGAA | 0.429
GTGCTGCA | 0.0816
CGATTTAA | 0.0314
AGTTATGG | -0.0493
AACTTCTG | -0.205
AATCCCAT | -0.107
CGCTCCGA | 0.324
ATCCGCCC | 0.243

Sequence | PBM E-score
AGCGTACT | -0.0657
CTATATCC | 0.202
AGTTTGAG | -0.0293
AATCGGAA | 0.364
AGCTCCCG | 0.0669
GGCGATAA | 0.392
AATAGTAT | 0.103
TGAGTTAA | -0.188
CGCCCGTA | 0.142
GCCGGAAA | 0.395
AAGCCGTC | 0.27
AGAGCTGC | -0.128
CATATCGC | 0.179
GCGCCCGC | 0.0873
CTTCCGAA | 0.324
GAGACCGC | 0.0393
ACGAGCGG | 0.161
TGGAAACA | -0.0875
AACTCCCT | -0.0179
ATCATTCG | 0.0233
ATGAGTCC | 0.0718
CGCCGAAA | 0.359
AACTCAGG | -0.116
CAATCGGA | 0.394
GCCCGAGA | 0.391

Sequence | PBM E-score
GGCGGAAC | 0.257
TCGTACCA | -0.114
GGCAAGGA | -0.0722
AGGCGCAC | -0.0853
AAAGACAC | -0.0224
AAGTGCAC | -0.0983
AGTTGCGG | 0.153
AAGCGTAC | -0.292
CGGGTTTA | 0.474
CGGATTAG | 0.305
TCTGTCCA | 0.00731
AGTTTTTA | -0.141
AGTGCTAA | 0.0956
CAAATAAG | 0.0685
CCGATAAA | 0.461
AATGCCTC | -0.116
GGAGATAA | 0.455
GAGGGCGA | 0.0665
ACAACTTC | 0.00956
AGGGTGAT | -0.15
AATACCGT | 0.252
GTTTTAGA | 0.00012
GACTCCGC | 0.174
AATATCGA | 0.0281
TACGGAGA | 0.326

Sequence | PBM E-score
GTCCGGTA | 0.419
AGCCGGAT | 0.418
GGGGCGTA | 0.00742
ATTGAACC | -0.0801
AATTGTGG | -0.245
AAAGTGCT | -0.21
TATCCGAA | 0.364
CGGCGGAG | 0.387
CGAGTACG | 0.0449
AGGGCTAA | -0.2
GCCGTCCA | 0.0557
AGGTCCGG | 0.396
CCGTCTGA | -0.0177
ACCTTGAG | -0.113
AACCGGCA | 0.158
AAACTAGC | -0.188
CGCGCTTA | 0.209
TCGAAAAA | 0.0162
ACCCAACG | -0.0503
AAACGCCA | 0.0524
ACTCAGGA | -0.123
ACCGGGAA | 0.35
ATGACCGA | 0.378
ATGGTCAA | -0.23
ACAGCACT | -0.0793

Sequence | PBM E-score
CGGTCAAA | 0.269
AAAGCGGG | -0.0186
CCTCTTTA | -0.303
CCACCGGC | 0.233
CCAAGCTA | -0.112
AGTCGGAC | 0.318
CGGTTATA | 0.371
CTCCGGGA | 0.392
ACGATTTC | 0.0291
TATCCGGA | 0.428
ATCGGGGA | 0.386
AGTGAGCA | -0.28
AGCTCCGC | 0.306
ATCACCGA | 0.417
GGCCGCGA | 0.0621
ACTCGTCG | -0.172
CAGTCGAA | -0.204
ACTAGGTC | -0.0578
CGCTACTA | 0.163
